Bioassay records from PubChem.
Rows were chosen to be rich in hits. Some 1.4% of all compounds tested hit in one or more screens of this group.
Yeast superoxide: caloric restriction mimetics inhibiting age-related superoxide in yeast | S. cerevisiae aged cells, superoxide DHE fluorescence; hits give low values | superoxide response (% of plate mean), % at 10 µM | actives 0.18% (n = 330,000);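 active = superoxide response under a set limit, about three screen SD below normal, cut at about 65% in these data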;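 note: yeast aged for seven days with compound at 30 °C before DHE staining; 100% = average MFI of all compound-treated wells on the plate with controls excluded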
HSV augment: increases HSV replication in cells; maximum fold increase; HSV replication augmentation in cells, fold increase; actives 0.005% (n = 220,000); in the data active = maximum fold increase above about 1.5; inconclusive = no clear call, values can overlap the other calls; tested in PC3 cells
MIN6 prolif: inducers of beta-cell replication in MIN6 cells. actives 0.29% (n = 330,000). proliferation, % at 10 µM. MIN6 cells proliferation, ATPlite luminescence, 48 h; cells starved in 0.2% serum; 100% = growth in 10% serum. AID 2380;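 active = compounds whose signal lies at least 3.5 SD above the mean of all wells on their plate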;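 note: 0% = DMSO-treated cells in low-serum medium and 100% = 10% serum control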
Cardio protect: myocardial damage modulation in H9c2 cells | actives 0.63% (n = 360,000) | AID 588492 | H9c2 cardiomyocytes, H2O2 injury protection, ATPLite, 2 h | protection from H2O2 cell death, % at 20 µM;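 active = compounds giving at least 50% protection of heart cells from peroxide-induced death in the single-dose screen, raw or plate-pattern-corrected value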;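 note: 0% = DMSO wells with peroxide and 100% = DMSO wells without peroxide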
p-CIP stab down: compounds decreasing mouse p/CIP protein stability; decrease of EGFP signal, % at 10 µM; AID 1984; actives 0.01% (n = 290,000); F442A p/CIP-EGFP cells, EGFP fluorescence, 16 h;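 active = EGFP signal decrease of at least 30% at 10 µM or well 3 SD below plate mean, unless failing retest; inactive = the rest, including hits failing retest or dose response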
V-ATPase pHluor: yeast V-ATPase proton transport regulation by pHLuorin. AID 504577. S. cerevisiae, pHLuorin cytosolic pH fluorescence. response, % at 10 µM. actives 0.37% (n = 350,000); in the data active = response mostly above about 7.3%, no sharp cut-off; inactive = mostly below about 5.4%; note: actives read high
Starred values were filed as active, the others as inactive; i = inactive; ? = inconclusive; . = no result shown.

SMILES | Yeast superoxide | HSV augment | MIN6 prolif | Cardio protect | p-CIP stab down | V-ATPase pHluor
CCOC(=O)C1CCN(c2cc3c(cc2NC(=O)c2ccc(OC)c(OC)c2)n(C)c(=O)n3C)CC1 | 117 | . | 2 | 54* | -2 | 7
CCNC(=O)C(=O)NCc1ccncc1 | 115 | i | -1 | -2 | -10 | 0
CCOC(=O)C1CCN(C(=S)Nc2cc(C)ccc2C)CC1 | 102 | i | -3 | 10 | -10 | 22*
COc1ccccc1C(=O)Nc1nc(-c2ccc3c(c2)OCCO3)cs1 | 107 | i | 0 | 64* | 8 | -2
COc1ccc(-c2csc(NC(=O)CCCc3nc4ccccc4c(=O)[nH]3)n2)cc1OC | 103 | . | 0 | 91* | . | -1
COc1ccccc1C(=O)COC(=O)Cc1n[nH]c(=O)c2ccccc12 | 107 | . | -2 | 20 | . | 4
CC(=O)Nc1cccc(NC(=O)CSc2ccc(-c3ccccn3)nn2)c1 | 115 | i | 0 | 67* | 1 | 2
CC(=NO)C1CCC2C3CCC4CC(=NO)CCC4(C)C3C(C)(O)CC12C (configuration not stated) | . | . | . | 60* | . | -5
COCCCN1C(=O)C(CC(=O)NCc2ccco2)CC(C(=O)N(C)C)=C1C (configuration not stated) | . | . | . | 1 | . | 0
COc1cc2ccnc(C=O)c2cc1OC | . | . | . | 56* | . | -2
CC(C)CSc1nnc(N)s1 | 119 | i | 0 | 16 | 1 | 3
O=C(NCCc1ccccc1Cl)c1ccc2nc3ccccc3c(=O)n2c1 | 113 | . | -6 | 58* | 2 | 1
CN(C)c1ccc(C(C(=O)NCc2ccccc2)N(Cc2cccnc2)C(=O)c2snc(C(N)=O)c2N)cc1 (configuration not stated) | . | . | 0 | 61* | 3 | -2
CC(=O)N/C(=N/c1nc(C)cc(C)n1)Nc1cccc(C)c1C | 94 | . | 1 | -4 | -7 | -7
O=C(NS(=O)(=O)N1CCOCC1)C1=C(N2CCCC2)COC1=O | 84 | . | -6 | 7 | . | 1
NS(=O)(=O)c1ccc(CCNC(=O)c2ccc(C#CC3(O)CCCCC3)cc2)cc1 | 94 | i | -1 | 71* | -2 | -5
C=CCn1c(O)c2ccc(C(=O)N=NC(=O)COc3ccc(OC)cc3)cc2c1O | 106 | . | 5 | -1 | 2 | 3
O=C(Cn1ccc2ccccc2c1=O)NCC1COc2ccccc2O1 (configuration not stated) | 100 | i | -3 | 2 | 2 | 2
CC(=O)Nc1c(C(=O)C2CC2)oc2ccccc12 | 95 | i | 0 | 0 | 8 | -6
Cc1cccc(OCCCC(=O)NNC(=O)c2ccccn2)c1 | 105 | . | -7 | 50* | . | 1
O=C(O)C1C2CCC(O2)C1C(=O)NCc1ccc(Cl)cc1 (configuration not stated) | 66 | i | 3 | 19 | 3 | 2
COc1cc(Cl)cc(/C=C/c2ccc3cccc(O)c3n2)c1OC | 95 | . | -5 | 57* | 0 | -7
Cc1ccc(C(=O)NNC(=S)NC(=O)c2ccc(Cl)cc2Cl)cc1 | 173 | i | -2 | 54* | 0 | 0
CCOc1cccc(-c2nnc3n2N=C(c2cc(OC)ccc2OC)CS3)c1 | 115 | i | -1 | 6 | -14 | -2
Cn1ncc(C#N)c1NC(=O)C1CC(c2ccccc2Cl)=NO1 (configuration not stated) | 44* | i | 0 | . | -10 | .
SMILES | Yeast superoxide | HSV augment | MIN6 prolif | Cardio protect | p-CIP stab down | V-ATPase pHluor
COCCCOc1cc(NCc2ccccc2)c2ncn(C(C)C)c2c1 | 146 | . | -3 | -6 | . | -2
O=[N+]([O-])c1ccc(CS(=O)c2ccccc2)cc1 (configuration not stated) | . | . | . | -3 | . | -3
COc1ccc(CCNc2nc(-c3cccnc3)nc3ccccc23)cc1OC | 104 | . | -1 | 51* | -14 | 6
CCOC(=O)Nc1nnc(CCc2ccccc2)s1 | 96 | i | 2 | -2 | 4 | -2
Cc1[nH]c2ccccc2c1C(=O)C(C)OC(=O)c1ccccc1NCCO (configuration not stated) | 108 | . | -4 | 1 | . | 1
CCN(CC)CCNC(=O)c1ccc(NC(=O)c2cccc(S(=O)(=O)Nc3ccc(C)cc3)c2)cc1 | 113 | i | -3 | 2 | -1 | 2
CC(OC(=O)c1ccc2c(c1)OCO2)C(=O)NC1CCCCC1C (configuration not stated) | . | . | 2 | 3 | . | -8
CCc1nnc(NC(=O)CSc2nnc(CNc3ccc(OC)cc3)n2C)s1 | 97 | i | -4 | 68* | 3 | -10
CCn1c(=O)c(C(=O)NCCc2ccc(Cl)cc2)c(O)c2ccccc21 | 104 | . | 1 | 30 | -16 | 2
COc1cc(-c2nnc(SCc3cc(=O)oc4cc(O)c(O)cc34)o2)cc(OC)c1OC | 93 | i | -3 | 81* | 2 | 6
CC1CCN(C(=O)COC(=O)c2n[nH]c(=O)c3ccccc23)CC1 | 92 | . | -1 | 62* | . | 0
COc1cc(/C=C(\C#N)C(=O)Nc2ccccc2)ccc1OCCN1CCOCC1 | 105 | . | -5 | 54* | 4 | -3
CCCCN(CCCC)S(=O)(=O)c1ccc(C(=O)Nc2nnc(CSC)o2)cc1 | 94 | i | -2 | 50* | -5 | -2
O=c1c2ccccc2nc2c3ccccc3c(NCCO)nn12 | 96 | i | -6 | 58* | -1 | -3
Cc1c(N=Cc2cc(Br)cc(Br)c2O)cccc1C(=O)O | 81 | ? | -6 | 62* | -16 | -7
CCOC(=O)C1=C(C)NC2=C(C(=O)c3ccccc32)C1c1ccc([N+](=O)[O-])o1 (configuration not stated) | 108 | i | -5 | 61* | 0 | -1
CCOc1cccc(-c2nnc(SCC(=O)Nc3cc(OC)cc(OC)c3)n2N)c1 | 116 | i | -3 | 9 | -7 | 0
CCOc1cccc(Nc2cc3n(c(=O)n2)CCc2cc(OC)c(OC)cc2-3)c1 | 97 | i | 4 | 60* | -18 | -2
CS(=O)(=O)N(CC(=O)Nc1ccccc1C(=O)N1CCOCC1)c1ccc(F)c(Cl)c1 | 112 | . | 4 | 0 | -18 | 16*
C/C(=N\NC(=O)c1cc(C2CC2)nc2ccccc12)c1ccc(O)cc1O | 88 | . | -4 | 51* | -8 | -88
COc1ccc(S(=O)(=O)N2CCc3ccccc32)cc1C(=O)NC1(C)CCS(=O)(=O)C1 (configuration not stated) | 106 | . | -1 | 1 | . | -1
O=S(=O)(NCc1nnnn1-c1ccc(F)cc1)c1ccc(F)cc1 | . | . | . | 1 | . | 1
COc1c(Br)cc(/C=N/n2c(-c3ccccc3)n[nH]c2=S)c(O)c1Br | 95 | . | -3 | 64* | 10 | 3
CC1(C(=O)NCc2ccccc2Br)CCN1C(=O)Cc1ccc(-c2ccccc2)cc1 (configuration not stated) | . | . | . | -11 | . | .
Cc1ccc(NC(=S)N(Cc2ccco2)C2CCN(C(C)C)CC2)cc1 | 110 | i | 0 | 2 | 8 | -4
O=C(Oc1ccc(N(Cc2cccs2)C2=NS(=O)(=O)c3ccccc32)cc1)c1ccco1 | 110 | i | -1 | 7 | 7 | 1
